Data from PubChem BioAssay (NCATS).
Several values for one entry are separate records, joined by “and”; a condition that tells them apart may be missing. Identical values can stand only once. Inconclusive results are not listed. Activity calls are given as the source filed them. Unless noted, calls come from the whole dose curve; as a rule, active = well fitted cell-killing curve with a large enough effect; inconclusive = small, poorly fitted or top-dose-only effect, or effect the other way; inactive = flat fitted curve, though single readings scatter.

Tests used:
[1] = qHTS assay for cell viability of HEK293 cells (AID 743288); details: ATP luminescence (CellTiter-Glo), 18 h, active compounds read low; note: % is set by controls: 0 for no effect and ±100 for the full control effect; nearly all actives have a fitted effect of over 50% in size
Procedure, shortened: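 Environmental chemicals tested in qHTS format against parental HEK293 cells; 18 h treatment, 37 C; read-out ATP luminescence (CellTiter-Glo), 30 min RT development.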

[2] = qHTS assay for cell viability of the p53RE-bla HCT-116 cell line (AID 743292); details: p53RE-bla HCT-116 viability, ATP luminescence, 16 h; series mostly up to 95 µM; note: % is set by controls: 0 for no effect and ±100 for the full control effect; nearly all actives have a fitted effect of over 55% in size
Procedure, shortened: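 HCT-116 p53RE-bla cells seeded 4,000/well; 5 h at 37 C; compound (DMSO) added; 16 h at 37 C; CellTiter-Glo added, 30 min RT; luminescence read.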

[3] = molecular target: Nuclear receptor subfamily 1 group I member 2 (Rattus norvegicus) (UniProt Q9R1A7); test: qHTS assay for small molecule activators of the rat pregnane X receptor (rPXR) signaling pathway (AID 651751; call rule not given here; note: 0% is about no effect); details: rPXR reporter cells, luciferase (One-Glo), 24 h
[4] = qHTS assay for small molecule activators of the human pregnane X receptor (PXR) signaling pathway (AID 720659; call rule not given here; note: 0% is about no effect); details: DPX-2 HepG2 CYP3A4-luciferase, 24 h; series mostly up to 92.3 µM

Chain of Nuclear receptor subfamily 1 group I member 2 (Rattus norvegicus) (Q9R1A7 whole entry, looked up): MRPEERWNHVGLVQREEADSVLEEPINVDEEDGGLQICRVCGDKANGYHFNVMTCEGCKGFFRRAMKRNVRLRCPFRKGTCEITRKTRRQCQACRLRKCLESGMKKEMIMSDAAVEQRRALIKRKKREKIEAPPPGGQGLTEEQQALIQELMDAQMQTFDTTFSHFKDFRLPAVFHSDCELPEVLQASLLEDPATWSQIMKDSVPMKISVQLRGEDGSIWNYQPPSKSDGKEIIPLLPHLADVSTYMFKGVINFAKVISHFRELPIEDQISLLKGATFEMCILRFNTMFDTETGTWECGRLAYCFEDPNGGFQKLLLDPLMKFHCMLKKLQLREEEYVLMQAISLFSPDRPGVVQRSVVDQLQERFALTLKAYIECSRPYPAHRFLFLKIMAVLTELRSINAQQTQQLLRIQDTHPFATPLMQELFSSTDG

COc1cccc(N)c1
inactive: max response [1] -0.119% | Potency [2] | max response [3] 12.1% | outcome [4]

O=C1CCC(=O)O1
inactive: max response [1] -3.25% | Potency [2] | max response [3] -4.75% | outcome [4]

CCCCCCO
inactive: max response [1] 3.47% | Potency [2] | max response [3] 2.06% | outcome [4]

CC(=O)Nc1ccccc1C
inactive: max response [1] -9.82% | Potency [2] | max response [3] -0.909% | outcome [4]

CC1CCCO1 (stereo not drawn)
inactive: max response [1] -15.7% | Potency [2] | max response [3] -1.92% | outcome [4]

OC(CCl)CCl
inactive: max response [1] 5.53% | Potency [2] | max response [3] 0.333% | outcome [4]

Cc1ccco1
inactive: max response [1] 3.18% | Potency [2] | max response [3] -0.023% | outcome [4]

Nc1ccc(Cl)cc1[N+](=O)[O-]
inactive: max response [1] -4.72% | Potency [2] | max response [3] 1.08% | outcome [4]

c1ccc2n[nH]nc2c1
inactive: max response [1] -14.1% | Potency [2] | max response [3] -4.36% | outcome [4]

CCC(C)=O
inactive: max response [1] 4.69% | Potency [2] | max response [3] 4.73% | outcome [4]

Cc1c(N)cccc1[N+](=O)[O-]
inactive: max response [1] 11.6% | Potency [2] | max response [3] -0.458% | outcome [4]

CCCCOCCOCCSC#N
inactive: max response [1] 5.15% | Potency [2] | max response [3] -2.98% | outcome [4]

CCCCCCC(=O)O
inactive: max response [1] -7.36% | Potency [2] | max response [3] -2.97% | outcome [4]

Cc1ccc2oc(=O)ccc2c1
inactive: max response [1] 2.42% and -2.56% | Potency [2] | max response [3] 9.5% and 1.03% | outcome [4]

COc1ccc(OC)cc1
inactive: max response [1] -1.36% | Potency [2] | max response [3] 2.22% | outcome [4]

CCCCC(CC)C(=O)O (stereo not drawn)
inactive: max response [1] -7.06% | Potency [2] | max response [3] 1.13% | outcome [4]

O=C(O)c1ccc(C(=O)O)cc1
inactive: max response [1] 8.37% and 1.4% | Potency [2] | max response [3] -1.05% and -0.301% | outcome [4]

Cc1ccc(C(C)(C)C)cc1
inactive: max response [1] 1.5% | Potency [2] | max response [3] -0.498% | outcome [4]

C=CCCC
inactive: max response [1] -5.1% | Potency [2] | max response [3] 2.44% | outcome [4]

O=[N+]([O-])c1ccccc1CCO
inactive: max response [1] -3.96% | Potency [2] | max response [3] 5.68% | outcome [4]

C1CCC2OC2C1 (stereo not drawn)
inactive: max response [1] -1.95% | Potency [2] | max response [3] -4.14% | outcome [4]

Cc1ccccc1C(=O)O
inactive: max response [1] -7.38% | Potency [2] | max response [3] -1.94% | outcome [4]

CNC(=O)N(c1ccccc1)c1ccccc1
inactive: max response [1] 1.15% | Potency [2] | max response [3] 1.74% | outcome [4]

CC(=O)OC(C)=O
inactive: max response [1] 3.19% | Potency [2] | max response [3] 5.82% | outcome [4]

CC(=O)CC(C)C
inactive: max response [1] -6.25% | Potency [2] | max response [3] -2.17% | outcome [4]

NCCCCCCN
inactive: max response [1] 10.3% | Potency [2] | max response [3] 2.77% | outcome [4]

CCC(C)(C)OC
inactive: max response [1] -19.7% | Potency [2] | max response [3] -4.5% | outcome [4]

O=[N+]([O-])c1cc(C(F)(F)F)ccc1Cl
inactive: max response [1] -0.584% | Potency [2] | max response [3] 0.829% | outcome [4]

Cc1ccc(C)o1
inactive: max response [1] -6.28% | Potency [2] | max response [3] -1.6% | outcome [4]

Oc1c(Cl)ccc(Cl)c1Cl
inactive: max response [1] 4.44% | Potency [2] | max response [3] 0.125% | outcome [4]

O=C1OC(=O)c2c(Cl)c(Cl)c(Cl)c(Cl)c21
inactive: max response [1] 5.35% and -3.52% | Potency [2] | max response [3] 0.139% and -2.42% | outcome [4]

O=Nc1ccc(NO)cc1
inactive: max response [1] -9.92% | Potency [2] | max response [3] -3.74% | outcome [4]

ON=C1CCCCC1
inactive: max response [1] 1.04% | Potency [2] | max response [3] 3.07% | outcome [4]

O=C(O)c1ccccc1Cl
inactive: max response [1] -4.79% | Potency [2] | max response [3] 1.04% | outcome [4]

O=C(Cl)c1c(Cl)cccc1Cl
inactive: max response [1] 0.0079% | Potency [2] | max response [3] -2.88% | outcome [4]

Nc1cc(Cl)c([N+](=O)[O-])cc1O
inactive: max response [1] -3.32% | Potency [2] | max response [3] 3.19% | outcome [4]

O=c1[nH][nH]c(=O)c2cc([N+](=O)[O-])ccc12
inactive: max response [1] -7.38% | Potency [2] | max response [3] -1.39% | outcome [4]

ClC/C=C/CCl
inactive: max response [1] 4.84% | Potency [2] | max response [3] 5.09% | outcome [4]

CC(C)N=C=NC(C)C
inactive: max response [1] 3.11% | Potency [2] | max response [3] 1.41% | outcome [4]

OC1CCCC1
inactive: max response [1] 3.74% | Potency [2] | max response [3] -2.46% | outcome [4]

O=Cc1ccccc1Cl
inactive: max response [1] -11.9% | Potency [2] | max response [3] -0.844% | outcome [4]

CCC1CO1 (stereo not drawn)
inactive: max response [1] 4.98% | Potency [2] | max response [3] 4.08% | outcome [4]

CC/C=C/C#N
inactive: max response [1] 5.67% | Potency [2] | max response [3] 1.47% | outcome [4]

CC(C)C(C)C
inactive: max response [1] 2.97% | Potency [2] | max response [3] 9.63% | outcome [4]

Nc1cc(Cl)c(N)c(Cl)c1
inactive: max response [1] 3.57% and -5.3% | Potency [2] | max response [3] -6.29% and -6.62% | outcome [4]

CCOCCO
inactive: max response [1] -0.409% | Potency [2] | max response [3] -4.11% | outcome [4]

C=C(C)C(=O)OC
inactive: max response [1] 0.0882% | Potency [2] | max response [3] 2.17% | outcome [4]

Cc1cccc(C)c1[N+](=O)[O-]
inactive: max response [1] -0.503% and 0.264% | Potency [2] | max response [3] 1.64% and 13.2% | outcome [4]

CC(N)CN (stereo not drawn)
inactive: max response [1] -8.09% | Potency [2] | max response [3] 5.77% | outcome [4]

CCOc1ccccc1N
inactive: max response [1] 0.362% | Potency [2] | max response [3] 2.86% | outcome [4]

CC(C)C=O
inactive: max response [1] -10.3% | Potency [2] | max response [3] 1.58% | outcome [4]

Nc1nc(CC(=O)O)cs1
inactive: max response [1] -0.757% | Potency [2] | max response [3] -3.19% | outcome [4]

NC(=O)CCCCC(N)=O
inactive: max response [1] 10.2% | Potency [2] | max response [3] 1.18% | outcome [4]

Cc1cccc(Br)c1
inactive: max response [1] 1.57% | Potency [2] | max response [3] -3.61% | outcome [4]

Cc1c(N)cccc1N
inactive: max response [1] 6.3% | Potency [2] | max response [3] 3.73% | outcome [4]

O=C(O)CNC(=O)c1ccc([N+](=O)[O-])cc1
inactive: max response [1] -4.53% | Potency [2] | max response [3] 1.39% | outcome [4]

CCCC=O
inactive: max response [1] -2.32% | Potency [2] | max response [3] 1.21% | outcome [4]

CCNS(=O)(=O)c1ccc(C)cc1
inactive: max response [1] -4.78% | Potency [2] | max response [3] 2.12% | outcome [4]

CCCCCCCN
inactive: max response [1] 9.44% | Potency [2] | max response [3] -0.183% | outcome [4]

O=C(O)CCSSCCC(=O)O
inactive: max response [1] -9.15% | Potency [2] | max response [3] -1.84% | outcome [4]

Nc1nc2ccccc2[nH]1
inactive: max response [1] -5.2% | Potency [2] | max response [3] 10.8% | outcome [4]

CC(O)COC(C)(C)C (stereo not drawn)
inactive: max response [1] -14.3% | Potency [2] | max response [3] 2.3% | outcome [4]

CC(C)(C)OC=O
inactive: max response [1] 5.3% | Potency [2] | max response [3] 3.48% | outcome [4]

CC(=C/C=C/C(C)=C/C=C/C=C(C)/C=C/C=C(C)/C=C/C(=O)O)/C=C/C(=O)O
inactive: max response [1] -2.36% | Potency [2] | max response [3] 9.17% | outcome [4]

CC(=O)OCCC(C)C
inactive: max response [1] 3.44% | Potency [2] | max response [3] 8.07% | outcome [4]

COC(=O)CS
inactive: max response [1] 3.47% | Potency [2] | max response [3] -1.83% | outcome [4]

Clc1ccccn1
inactive: max response [1] -2.77% | Potency [2] | max response [3] -2.56% | outcome [4]

C1COC1
inactive: max response [1] 7.71% | Potency [2] | max response [3] -0.345% | outcome [4]

Cc1cc([N+](=O)[O-])ccc1N
inactive: max response [1] -5.02% | Potency [2] | max response [3] 2.26% | outcome [4]

CCN(Cc1ccccc1)c1ccccc1
inactive: max response [1] -4.87% | Potency [2] | max response [3] -3.13% | outcome [4]

CCOC(=O)OCC
inactive: max response [1] 1.3% | Potency [2] | max response [3] -3.24% | outcome [4]

N#Cc1ccccc1
inactive: max response [1] 7.56% | Potency [2] | max response [3] -4.02% | outcome [4]

Cc1cccc(C(=O)O)c1
inactive: max response [1] 2.24% | Potency [2] | max response [3] -5.92% | outcome [4]

Cc1cc(C)cc(N)c1
inactive: max response [1] -3.25% | Potency [2] | max response [3] 9.8% | outcome [4]

FC(F)(F)c1cccc(Cl)c1
inactive: max response [1] -5.31% | Potency [2] | max response [3] -6.22% | outcome [4]

CCC(C)(C)C
inactive: max response [1] -11.7% | Potency [2] | max response [3] -3.38% | outcome [4]

O=P(O)(OCc1ccccc1)OCc1ccccc1
inactive: max response [1] -11.9% | Potency [2] | max response [3] 3.16% | outcome [4]

CC(=O)c1ccccn1
inactive: max response [1] -9.54% | Potency [2] | max response [3] 2.33% | outcome [4]

C=Cc1ccccc1C=C
inactive: max response [1] 3.31% | Potency [2] | max response [3] 5.55% | outcome [4]

Cc1cc(C(=O)O)ccc1[N+](=O)[O-]
inactive: max response [1] -12% | Potency [2] | max response [3] -5.59% | outcome [4]

O=C1NC(=O)c2cc([N+](=O)[O-])ccc21
inactive: max response [1] -4.71% | Potency [2] | max response [3] 1.8% | outcome [4]

C=C(C)C(=O)OCC(C)O (stereo not drawn)
inactive: max response [1] -4.55% | Potency [2] | max response [3] -4.2% | outcome [4]
